Screens: PubChem BioAssay, National Center for Advancing Translational Sciences (NCATS)
GLP-1R inv ag = qHTS of GLP-1 Receptor Inverse Agonists (Inhibition Mode); Potency, µM (titrated, usually from 38.3 µM), for inactives: at the highest dose activity change, negative = inhibition, most hits filed as inhibitors; actives 1.6% (n = 410,000); Glucagon-like peptide 1 receptor (Homo sapiens), P43220; HEK293 GLP-1R CRE-luciferase, luminescence, 24 h; GLP-1R form is constitutively active; note: % is set by controls: 0 for no effect and ±100 for the full control effect; nearly all actives have a fitted effect of over 55% in size
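Seeding at 200 cells/uL, 12 h culture, 24 hr compound treatment, then luciferase reagent and a luminescence read; cells are HEK293 stably expressing a constitutively active GLP-1R plus cAMP-responsive luciferase.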
GLP1R cytotox = qHTS of GLP-1 Receptor Inverse Agonists: Cytotox Screen; HEK293 cAMP-luciferase reporter cells, luminescence, 24 h; Potency, µM (top dose mostly 38.3 µM), for the others: at the highest dose activity change, negative = inhibition, actives largely listed as inhibitors; actives 0.13% (n = 410,000);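 note: loss of luciferase light is scored as toxicity; % is set by controls: 0 for no effect and ±100 for the full control effect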
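Luminescence readout: signal drop marks cytotoxicity. Plated cells grew 12 h at 37 °C, 5% CO2, received 23 nL compound for 24 h, then got luciferase reagent, read after 12 min at RT.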
GLP1R ag = qHTS of GLP-1 Receptor Agonists | Glucagon-like peptide 1 receptor (Homo sapiens), P43220 | HEK293 GLP-1R CRE-luciferase, luminescence, 4-6 h; cells express a hypersensitive GLP-1R form | Potency, µM (top dose mostly 45.6 µM), inactives show at the top dose activation, actives largely listed as activators | actives 0.007% (n = 380,000) | AID 624172, 2012; note: % of control where 0% means no effect
PTHR1 ag = qHTS for PTHR1 Agonists: Primary Screen; HEK293 GP2 PTHR1 cells, GloSensor cAMP luminescence, 1 h; Potency, µM (series often up to 115 µM), without a hit: at the top dose activation, usual class: activators; actives 0.075% (n = 410,000); AID 743266, 2014; note: nearly all actives have a fitted effect of over 55% in size
Target sequence (Q03431 whole entry, looked up): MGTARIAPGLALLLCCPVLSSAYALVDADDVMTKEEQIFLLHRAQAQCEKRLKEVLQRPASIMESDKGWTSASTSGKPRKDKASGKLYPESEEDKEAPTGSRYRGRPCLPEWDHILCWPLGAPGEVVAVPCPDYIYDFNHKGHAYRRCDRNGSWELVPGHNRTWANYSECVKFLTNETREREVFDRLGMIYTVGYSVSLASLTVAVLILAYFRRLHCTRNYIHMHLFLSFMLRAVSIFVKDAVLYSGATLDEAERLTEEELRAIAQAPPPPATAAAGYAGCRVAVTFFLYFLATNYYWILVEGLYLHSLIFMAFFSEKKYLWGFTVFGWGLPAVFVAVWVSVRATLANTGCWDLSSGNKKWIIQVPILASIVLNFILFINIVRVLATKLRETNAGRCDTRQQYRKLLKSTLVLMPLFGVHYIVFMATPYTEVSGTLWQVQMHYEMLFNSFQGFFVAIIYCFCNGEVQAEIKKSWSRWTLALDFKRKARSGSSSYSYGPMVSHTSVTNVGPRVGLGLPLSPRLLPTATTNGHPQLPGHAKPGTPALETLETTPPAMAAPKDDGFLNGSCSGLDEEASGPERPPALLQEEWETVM
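HEK-293-derived GP2 cells expressing PTHR1 and a GloSensor cAMP reporter, 3,000/well, plated overnight, given luciferin plus IBMX (each 0.5 mM as added) for 1 h at 37 °C, then compound for 1 h at 37 °C. Luminescence was read after 15 min at room temperature.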
* marks the source's active call; other numbers are inactive results; [ ] = dose if it differs, or a comment. The list is not random: actives were taken first. Their share in the collection is about 1.7%. Calls come from the whole dose curve; as a rule, active = well fitted curve in the direction sought with a large enough effect; inconclusive = small, poorly fitted or top-dose-only effect, or another doubt; inactive = no such curve, though single readings can be large; an effect the other way counts as inactive or inconclusive. Potency is the fitted concentration of half-maximal effect.

For N/C(Cc1ccccc1)=N\OC(=O)c1cccc2ccccc12 the results were GLP-1R inv ag 12.6µM*, GLP1R cytotox 10µM*, GLP1R ag inconclusive and PTHR1 ag 7.1%.
C=CCn1nc([N+](=O)[O-])nc1Sc1cccc2cccnc12 was read as GLP-1R inv ag inconclusive, GLP1R cytotox 2.82µM*, GLP1R ag -20.6% and PTHR1 ag inactive.
Cc1ccccc1OCCSc1nc2ccc(NC(=O)c3cccc(F)c3)cc2s1 was read as GLP-1R inv ag inconclusive, GLP1R cytotox -20.6% and PTHR1 ag -46.7%.
`Cc1cc(N2CCN(C)CC2)nc2ccc(NC(=S)NCCCN3CCc4ccccc4C3)cc12` gave GLP-1R inv ag inconclusive, GLP1R cytotox 4.47µM*, GLP1R ag 22.2% and PTHR1 ag -22.4%.
`CCc1cccc(NC(=O)c2ccc3c(c2)c(C)c(C)n3Cc2ccc(F)cc2)c1` gave GLP-1R inv ag 10µM*, GLP1R cytotox -18.7% and PTHR1 ag inactive.
Screening CC(C)NS(=O)(=O)c1ccc(NC(=O)C(C)OC(=O)CCC(=O)c2cccs2)cc1 (configuration not stated) returned GLP-1R inv ag 5.1%, GLP1R cytotox -11.6%, GLP1R ag 0.8% and PTHR1 ag -30.6%.
For CCCN(CCC)C(=O)Cc1coc2ccc3ccccc3c12 the results were GLP-1R inv ag 8.91µM*, GLP1R cytotox -9.1%, GLP1R ag 0.8% and PTHR1 ag inactive.
CCN(CC)C(=S)SCC(=O)NC12CC3CC(CC(C3)C1)C2 was read as GLP-1R inv ag 2.82µM*, GLP1R cytotox 0.0%, GLP1R ag 18.4% and PTHR1 ag -28.3%.
Screening COc1ccc(-c2nc3ccccc3n2Cc2ccc(C)cc2)cc1 returned GLP-1R inv ag inconclusive, GLP1R cytotox -26.1%, GLP1R ag 3.3% and PTHR1 ag -13.4%.
CCOc1ccc(OCCC(=O)Nc2cccc(S(=O)(=O)N3CCCC3)c2)cc1 was read as GLP-1R inv ag inconclusive, GLP1R cytotox 11.4%, GLP1R ag 3.0% and PTHR1 ag -35.8%.
For O=C(CCc1nnc2ccc(NCc3ccco3)nn12)N1CCN(c2ccc(F)cc2)CC1 the results were GLP-1R inv ag 16.4%, GLP1R cytotox -0.1%, GLP1R ag 6.9% and PTHR1 ag inactive.
`CCOC(=O)CN1C(=N)N(c2nc(NC(C)C)nc(NC(C)C)n2)CC1=O` gave GLP-1R inv ag 17.2%, GLP1R cytotox 3.6%, GLP1R ag 13.0% and PTHR1 ag inactive.
Screening O=C(Nc1ccc(Cl)c(Cl)c1)C1=Cc2ccccc2OC1 returned GLP-1R inv ag 10µM*, GLP1R cytotox -27.2%, GLP1R ag -20.3% and PTHR1 ag -81.2%[57.5 µM].
For CCc1ccc(C(=O)NNc2cc(Cl)cc(Cl)c2)cc1 the results were GLP-1R inv ag 1µM*, GLP1R cytotox -23.9%, GLP1R ag -1.0% and PTHR1 ag -18.7%.
`CO[C@@H]1[C@@H](OC2OC(C)C(OC3CC(C)(O)C(OC(=O)CC(C)C)C(C)O3)C(N(C)C)C2O)[C@@H](CC=O)C[C@@H](C)C(=O)/C=C\C2O[C@H]2C[C@@H](C)OC(=O)C[C@H]1OC(C)=O` (some centres not stated) gave GLP1R ag 4.3%.
Screening C/C(=N\NC(=S)NCc1ccccc1)c1ccc2ccccc2c1 returned GLP-1R inv ag inconclusive, GLP1R cytotox 2.82µM*, GLP1R ag 4.9% and PTHR1 ag -30.8%.
For O=C(NCc1ccccc1Cl)c1ccc(Cn2c(=O)c3cccn3c3cccnc32)cc1 the results were GLP-1R inv ag 5.8%, GLP1R cytotox 6.9% and PTHR1 ag 2.4%.
For C[C@H](CN1c2ccccc2Sc2cccnc21)N(C)C the results were GLP1R ag 1.1%.
Screening CC1CCN(CCCCOc2ccc([N+](=O)[O-])cc2)CC1 returned GLP-1R inv ag -16.6%, GLP1R cytotox -0.9%, GLP1R ag -0.6% and PTHR1 ag inactive.
CN(Cc1ccc(F)cc1)C(=O)C(c1ccccc1)c1ccccc1 was read as GLP-1R inv ag inconclusive, GLP1R cytotox -14.9%, GLP1R ag 6.8% and PTHR1 ag -15.6%.
